Source: PubChem (several laboratories)
Most compounds without a hit are left out; they make up all but 4.8% or so of the library.
tim10-1 inh: inhibits growth of tim10-1 mutant yeast. actives 2.2% (n = 330,000). AID 463190. S. cerevisiae tim10-1 ts strain growth, BacTiter-Glo, 24 h. inhibition, % at 20 µM;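 active means inhibition of at least 40%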;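 further: mutant grown at 25 °C; 0% = DMSO wells with yeast and 100% = wells holding no yeast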
tim23-1 inh: inhibits growth of tim23-1 mutant yeast. S. cerevisiae tim23-1 growth, BacTiter-Glo luminescence, 24 h. actives 1.3% (n = 330,000). inhibition, % at 20 µM;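 active means growth inhibition of the mutant yeast at or above 50%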;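 further: temperature-sensitive mutant grown at 25 °C; plate controls were DMSO-treated mutant yeast for no effect and medium wells lacking yeast for full effect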
TIM10 inh: inhibits growth of TIM10 yeast strain. actives 1.4% (n = 330,000). S. cerevisiae TIM10 strain growth, BacTiter-Glo luminescence, 24 h. inhibition, % at 10 µM;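 active means inhibition of 40% or more at the single tested concentration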;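 further: wild-type TIM10 isogenic control strain grown at permissive 25 °C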
SKKanGAS inh: inhibitors of SKKanGAS S. pyogenes growth in kanamycin (SK-promoter or general growth effect) | BacTiter-Glo, 6 h | inhibition, % at 7.5 µM | actives 1.3% (n = 300,000) | AID 1662;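 active means mean replicate score, as percent of positive control median, at least 50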;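 further: strain carries kanamycin resistance gene driven by streptokinase promoter and grows in 40 µg/ml kanamycin; loss of luminescence reflects streptokinase promoter inhibition or plain growth inhibition; 0% = median of DMSO wells and 100% = positive control at its reference dose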
NALP1 yeast inh: inhibitors of NALP1 inflammasome in yeast; actives 0.61% (n = 280,000); inhibition, % at 10 µM; S. cerevisiae NALP1/ASC/caspase-1 growth, X-gal OD620, 72 h; AID 2071; in the data active means inhibition mostly above about 24%, no sharp cut-off; inactive means mostly below about 32%
PfHsp90 set2: growth inhibition of yeast expressing Plasmodium Hsp90; actives 0.32% (n = 310,000); S. cerevisiae expressing PfHsp90, BacTiter-Glo ATP, 48 h; yeast lacking PDR1 and PDR3 efflux regulators; AID 504621; inhibition, % at 9.4 µM;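 active means every replicate shows inhibition above about 80%, whatever the replicate mean, limit read from the data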;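 further: 0% = DMSO neutral controls and 100% = 20 µM radicicol positive controls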
Numbers without * were called inactive; x = not tested or not shown.

SMILES	tim10-1 inh	tim23-1 inh	TIM10 inh	SKKanGAS inh	NALP1 yeast inh	PfHsp90 set2
O=C(/C=C/c1ccc([N+](=O)[O-])cc1)Nc1cccc(C(=O)Nc2ccccc2C(=O)O)c1	x	x	x	19	28*	-6
O=C1/C(=C/c2c[nH]c3ccccc23)CCC/C1=C\c1c[nH]c2ccccc12	30	28	32	59*	33	17
O=C(NCC(=O)N(CC1CCCO1)C1(C(=O)NC2CCCCC2)CCCCC1)c1ccccc1 (stereo not drawn)	15	24	16	7	0	9
CCOC(=O)c1n[nH]n(-c2cc(Cl)cc(Cl)c2)c1=O	-9	2	-17	-13	6	-6
COc1cc(NC(=O)C2CC(c3c(F)cccc3Cl)=NO2)c(OC)cc1Cl (stereo not drawn)	12	26	-4	31	15	-40
CCOc1ccc(OCc2ccc(C(=O)N/N=C(\C)c3ccccn3)cc2)cc1	x	x	x	92*	19	6
CCOC(=O)COc1ccc(-c2nnc(-c3ccccc3)o2)cc1	18	10	14	1	9	x
CC(C)c1ccc(NC(=S)N(C)CCc2ccccn2)cc1	20	23	4	-11	-9	x
O=C(O)COc1ccc(S(=O)(=O)N2CCCC2)cc1	6	3	-14	2	-16	-2
O=C(NC(=S)NNC(=O)c1cc2ccccc2cc1O)c1ccco1	7	-18	18	98*	-33	x
COc1ccc(N2C(=O)CC(NCC#N)C2=O)cc1 (stereo not drawn)	4	9	1	9	7	9
Cc1ccc(Cl)cc1N1CCN(C(=O)c2cn(C)c(=O)c3c2c2ccccc2n3C)CC1	34	24	11	82*	11	-32
Cc1ccc2nc(-c3ccccn3)c(Nc3ccccc3C)n2c1	27	-19	21	92*	7	-2
CCOc1ccc(NC(=O)N(CCN2CCOCC2)Cc2ccc3c(c2)CCCN3CC)cc1	19	9	5	-18	1	17
COc1ccc2c(c1)C(c1ccccc1)=NNC(c1ccco1)=N2	5	32	9	7	28	10
Cc1oc(-c2ccc(Cl)cc2)nc1CS(=O)CC(=O)NC1CCCCCC1 (stereo not drawn)	33	31	29	0	9	13
CCOc1ccccc1Oc1coc2cc(OCC(=O)O)ccc2c1=O	4	5	-15	7	18	-9
Cc1[nH][nH]c(=O)c1C(c1c(C)[nH][nH]c1=O)c1cn(Cc2ccc(Cl)c(Cl)c2)c2ccccc12	x	x	x	69*	60	8
CCN(C(=O)c1cccc(S(=O)(=O)N2CCCCC2)c1)C1CCS(=O)(=O)C1 (stereo not drawn)	6	4	7	-2	x	-12
CC(C)(C)c1cc(NCc2ccccn2)n2ncc(-c3ccc(Cl)cc3)c2n1	-5	4	3	85*	2	-20
CC(=O)N1CCN=C1SCc1cccc(Cl)c1	1	9	3	-13	20	8
Nc1c(C(=O)Nc2nc3ccccc3s2)sc2nc(-c3cccs3)ccc12	21	3	7	50*	15	-23
Clc1cccc2c1Sc1ccccc1CC2N1CCNCC1 (stereo not drawn)	32	-45	33	-3	74*	36
CC1(C)Cc2c(cnn2-c2ccccc2)C(NC(=O)CCCN2CCCC2=O)C1 (stereo not drawn)	-17	3	-1	61*	5	-24
COc1ccc(/C=C2/C(=O)N(c3nc4ccccc4s3)N=C2CSc2ccc(Cl)cc2)cc1	9	9	10	68*	20	5
SMILES	tim10-1 inh	tim23-1 inh	TIM10 inh	SKKanGAS inh	NALP1 yeast inh	PfHsp90 set2
COC(=O)c1cc2c(cc1Cl)N1CCCCCC1=NS2(=O)=O	9	-6	7	8	-11	4
CCCCC(CC)Cn1c(O)c(/C=C2\C=NN=C2c2ccccc2)sc1=S (stereo not drawn)	8	1	3	-3	36	-9
CC(C)COC(=O)c1cccc2c1-c1ccccc1/C2=N\O	34	8	26	74*	4	-25
COc1cccc(NC(=O)CCN2CCN(C)CC2)c1	-2	8	4	-3	-5	-24
COc1ccc(N2C(=O)CC(Sc3n[nH]c(-c4ccccc4)n3)C2=O)cc1 (stereo not drawn)	34	20	23	-1	4	-5
CC(C)Nc1nc(NNc2nc(Cl)nc(NC(C)(C)C)n2)nc(NC(C)C)n1	-5	-5	-14	-4	1	x
Cc1cc(NC(=O)c2cccnc2Cl)ccc1NC(=O)c1cc2ccccc2o1	-22	-5	13	-1	6	-9
CC[C@@H](C)[C@H](CN[C@H](CNC)C(C)C)NC[C@@H](C)c1ccc(CC(C)C)cc1	15	2	14	64*	12	9
CCCc1cc(=O)oc2c(CN(CC)CC)c(O)c(Cl)cc12	1	-3	3	-8	35*	19
COc1cccc(C2CC(c3cccs3)=NN2C(=O)CSc2nc3c(cnn3-c3ccc(F)cc3)c(=O)[nH]2)c1OC (stereo not drawn)	16	15	11	57*	12	1
C=CCOc1ccc(C2C(C#N)=C(N)N(N(C)C)C3=C2C(=O)CCC3)cc1 (stereo not drawn)	8	8	4	5	-4	-1
O=C(c1ccccc1)c1cc(Cl)ccc1N1C(=O)C=CC1=O	x	x	x	x	-2	107*
Cc1cc(C)c2c(c1)NC(c1cc3c(cc1Br)OCO3)C1CC=CC21 (stereo not drawn)	x	x	x	51*	-1	-9
Cc1cccc(OCCCCc2c(C)n[nH]c2C)c1C	35	12	34	99*	3	-48
Cc1ccc2c(c1)c(C)c(C)n2CC(O)Cn1nc(C)c(Br)c1C (stereo not drawn)	25	15	25	59*	11	3
C[C@@]12CCC=C[C@H]1[C@H](c1ccc3ccccc3c1Br)N(Cc1ccccc1)C2=O	32	47	19	75*	x	9
O=C(OCc1cccc(F)c1)c1ccc2c(=O)n3c(nc2c1)CCC3	8	10	13	28	35*	15
COCCNC(=O)CNC(=O)c1nn(-c2ccc(OC)c(Cl)c2)c(=O)c2ccccc12	16	19	-7	-6	-6	-2
COc1ccc(/C=C2\Sc3ccc(C(=O)NC4CC4)cc3N(C)C2=O)cc1OC	2	16	18	70*	22	17
COc1ccc(C(=O)CSc2nc(-c3ccccn3)nc(C)c2Cl)cc1	31	47	37	88*	x	0
Clc1c2c(nc3ccccc13)CCC2	15	17	-14	0	5	-4
COC(=O)c1ccc(N=Nc2ccccc2)cc1	30	15	31	2	-8	x
Cc1cc(COC(=O)C2N3C(=O)[C@@H](NC(=O)COc4ccccc4)[C@H]3SC2(C)C)on1 (stereo partly drawn)	21	23	12	103*	-6	-22
O=c1[nH]c(-c2ccccn2)nc(C(F)(F)F)c1Br	16	-12	34	12	-5	90*
O=C(NCCC1=CCCCC1)c1cc(S(=O)(=O)N2CCOCC2)ccc1Cl	-8	1	-1	-4	x	-10
